In PubChem BioAssay:
Activity calls are given as the source filed them. Unless noted, the rule behind the calls is not given here.

How the values were obtained:
[1] = compounds binding Alexa647 anti-His antibody – biochemical, small-molecule microarray, 635 nm fluorescence, artefact control for SMM control protein annotation, primary screen (AID 1128); conditions: higher = more signal;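 note: score merges feature fluorescence with signal-to-noise for each printed compound spot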
[2] = tested on: Human papillomavirus type 1a E7 protein (residues 1-88); experiment: HPV1a E7 small-molecule binders, primary screen, biochemical, small-molecule microarray, residues 1-88, 635 nm (AID 1129); conditions: small-molecule microarray binding, fluorescence 635 nm; higher = more signal
[3] = molecular target: Focal adhesion kinase 1 (Homo sapiens) (UniProt Q05397); experiment: PTK2 protein binding on printed compound slides – biochemical, small-molecule microarray, 635/667 nm fluorescence, BSA, DTT, primary screen (AID 1130); conditions: 635 nm fluorescence, higher = more signal;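 note: composite of spot emission at 667 nm and signal to noise over triplicate slides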
[4] = tested on: Fibrinogen (Alexa647-labelled); experiment: Alexa647-fibrinogen binding to printed small molecules – biochemical, small-molecule microarray, 635/667 nm fluorescence, artefact control for SMM control-protein annotation, profiling panel (AID 1131); conditions: fibrinogen-A647 binding fluorescence, higher = more signal;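 note: z-score merges 667 nm fluorescence with per-spot signal-to-noise over triplicate slides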
[5] = molecular target: Follistatin (Homo sapiens) (UniProt P19883); experiment: FST protein binding to printed compounds – biochemical, small-molecule microarray, 635/667 nm fluorescence, primary screen (AID 1132); conditions: 635 nm fluorescence, higher = more signal
[6] = molecular target: Fibroblast growth factor 2 (Homo sapiens) (UniProt P09038); experiment: basic fibroblast growth factor binding to printed compounds – biochemical, small-molecule microarray, 635/667 nm fluorescence, primary screen (AID 1133); conditions: FGF2, fluorescence 635/667, higher = more signal
[7] = JC-1 mitochondrial potential readout, lung cancer cells – cell-based, A549, JC-1 fluorescence, basal, 24 h, 100 nL, profiling panel (AID 1138); conditions: higher = more signal;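 note: A549 lung adenocarcinoma cells under basal conditions with no added stimulus; test concentration not given here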
Lefty1 = Lefty1 protein binding to printed compounds – biochemical, small-molecule microarray, 635/667 nm fluorescence, primary screen (AID 1139); conditions: fluorescence 635/667, higher = more signal
[8] = tested on: wheat germ agglutinin (Triticum aestivum), Alexa647-labelled; experiment: Alexa647-WGA lectin binding to printed small molecules – biochemical, small-molecule microarray, 635/667 nm fluorescence, artefact control for SMM control-protein annotation, profiling panel (AID 1140); conditions: WGA-A647 binding, 635 nm fluorescence, higher = more signal;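 note: score merges 667 nm feature emission with signal to noise over triplicate slides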
[9] = molecular target: Luciferin 4-monooxygenase (Photinus pyralis) (UniProt P08659); experiment: inhibition of purified Photinus pyralis luciferase – biochemical, luminescence, purified enzyme, 2006 set, primary screen (AID 1141); conditions: purified firefly luciferase, SteadyGlo luminescence, 30 min; higher = more signal, called active from +8 up or from −8 down;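 note: cell-free assay with purified firefly luciferase at 100 ng per well in PBS; test concentration not given here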
[10] = tested on: Wnt5a (protein binding on small-molecule microarray); experiment: small molecules binding Wnt5a protein – biophysical, small-molecule microarray, 635/667 nm fluorescence, primary screen (AID 1142); conditions: 635 nm fluorescence, higher = more signal;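 note: fluorescence read at 667 nm with signal to noise per printed feature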
[11] = ATP-based viability of Huh7 replicon cells – cell-based, CellTiter-Glo luminescence, basal, 48 h, cytotoxicity control for HCV replication inhibitor project, primary screen (AID 1143); conditions: higher = more signal, called active from +8 up or from −8 down;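 note: Huh7 hepatoma cells carrying a hepatitis C replication reporter with no stimulus; test concentration not given here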
[12] = Pseudomonas biofilm growth suppression – PAO1 strain, BacTiter-Glo luminescence, LB-PBS, primary screen (AID 1144); conditions: P. aeruginosa PAO1 biofilm, 12 h, higher = more signal
[13] = basal CRE-LacZ reporter activity in PC12 – cell-based, unstimulated, primary screen (AID 1145); conditions: no forskolin, luminescence, 4.5 h, higher = more signal, called active from +8 up or from −8 down
[14] = forskolin-driven CRE-LacZ activity in PC12 – cell-based, CRE-LacZ reporter, forskolin-stimulated, primary screen (AID 1146); conditions: luminescence, 4.5 h, higher = more signal, called active from +8 up or from −8 down;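 note: PC12 cells with 6xCRE LacZ reporter stimulated by forskolin 10 µM; beta-galactosidase reporter signal reflecting CREB driven transcription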
[15] = molecular target: Streptavidin (Streptomyces avidinii) (UniProt P22629); experiment: compounds binding control protein streptavidin – biophysical, small-molecule microarray, 635/667 nm fluorescence, artefact control for SMM compound annotation, primary screen (AID 1147); conditions: higher = more signal;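 note: signal reflects streptavidin binding to arrayed compounds as a control protein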
[16] = probe aInhba binding on compound microarray – biochemical, small-molecule microarray, 635/667 nm fluorescence, primary screen (AID 1148); conditions: higher = more signal;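 note: score merges 667nm spot fluorescence with signal-to-noise for antibody binding to printed compounds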
Torsin-1A (Homo sapiens) [17] = molecular target: Torsin-1A (Homo sapiens) (UniProt O14656); experiment: TOR1A wild-type binding on microarray – cell lysate, small-molecule microarray, lysate, 635/667 nm, primary screen (AID 1149); conditions: COS7 hTOR1A-WT lysate, 635 nm fluorescence, higher = more signal
Torsin-1A (Homo sapiens) [18] = molecular target: Torsin-1A (Homo sapiens) (UniProt O14656); experiment: torsin A mutant lysate binding on microarrays – cell lysate, small-molecule microarray, COS7 lysate, 635/667 nm fluorescence, primary screen (AID 1150); conditions: COS7 hTOR1A mutant lysate, 635 nm fluorescence, higher = more signal;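 note: score pools 667 nm emission and signal to noise measuring lysate protein binding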
[19] = tested on: Sonic hedgehog protein (Shh); experiment: Sonic hedgehog microarray binding compounds – biochemical, small-molecule microarray, 635/667 nm fluorescence, primary screen (AID 1151); conditions: 635 nm fluorescence, higher = more signal;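 note: Shh protein binding to compounds spotted on small-molecule microarray slides; score combines spot fluorescence intensity with signal-to-noise across triplicate slides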

Sequence of Focal adhesion kinase 1 (Homo sapiens) (Q05397 whole entry, looked up): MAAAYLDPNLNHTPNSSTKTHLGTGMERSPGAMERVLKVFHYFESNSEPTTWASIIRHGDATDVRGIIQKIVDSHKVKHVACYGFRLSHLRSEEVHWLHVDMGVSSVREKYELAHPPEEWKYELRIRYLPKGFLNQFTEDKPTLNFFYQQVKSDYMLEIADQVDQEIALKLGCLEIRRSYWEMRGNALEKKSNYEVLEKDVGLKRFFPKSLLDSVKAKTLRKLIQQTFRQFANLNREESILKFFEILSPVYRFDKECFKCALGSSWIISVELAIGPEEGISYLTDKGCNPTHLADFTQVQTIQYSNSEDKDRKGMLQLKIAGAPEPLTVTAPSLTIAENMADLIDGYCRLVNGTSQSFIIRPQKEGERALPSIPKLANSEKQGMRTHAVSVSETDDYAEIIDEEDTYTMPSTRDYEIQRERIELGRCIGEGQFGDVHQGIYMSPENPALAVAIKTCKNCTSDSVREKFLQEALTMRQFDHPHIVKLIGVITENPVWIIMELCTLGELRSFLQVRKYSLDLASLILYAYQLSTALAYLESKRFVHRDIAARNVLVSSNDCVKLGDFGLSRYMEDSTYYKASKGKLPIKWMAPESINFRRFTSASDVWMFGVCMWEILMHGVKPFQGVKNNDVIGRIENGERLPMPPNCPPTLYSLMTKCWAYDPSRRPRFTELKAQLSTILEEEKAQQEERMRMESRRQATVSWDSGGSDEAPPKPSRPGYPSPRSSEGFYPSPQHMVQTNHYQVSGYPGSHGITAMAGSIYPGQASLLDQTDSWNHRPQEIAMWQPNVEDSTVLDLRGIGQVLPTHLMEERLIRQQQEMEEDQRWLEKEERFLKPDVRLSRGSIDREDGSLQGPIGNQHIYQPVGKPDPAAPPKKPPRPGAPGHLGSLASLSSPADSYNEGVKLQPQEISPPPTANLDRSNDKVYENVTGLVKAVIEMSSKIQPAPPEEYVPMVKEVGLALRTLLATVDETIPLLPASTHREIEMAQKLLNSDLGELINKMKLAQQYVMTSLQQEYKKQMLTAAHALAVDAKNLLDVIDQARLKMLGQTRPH
Sequence of Luciferin 4-monooxygenase (Photinus pyralis) (P08659 whole entry, looked up): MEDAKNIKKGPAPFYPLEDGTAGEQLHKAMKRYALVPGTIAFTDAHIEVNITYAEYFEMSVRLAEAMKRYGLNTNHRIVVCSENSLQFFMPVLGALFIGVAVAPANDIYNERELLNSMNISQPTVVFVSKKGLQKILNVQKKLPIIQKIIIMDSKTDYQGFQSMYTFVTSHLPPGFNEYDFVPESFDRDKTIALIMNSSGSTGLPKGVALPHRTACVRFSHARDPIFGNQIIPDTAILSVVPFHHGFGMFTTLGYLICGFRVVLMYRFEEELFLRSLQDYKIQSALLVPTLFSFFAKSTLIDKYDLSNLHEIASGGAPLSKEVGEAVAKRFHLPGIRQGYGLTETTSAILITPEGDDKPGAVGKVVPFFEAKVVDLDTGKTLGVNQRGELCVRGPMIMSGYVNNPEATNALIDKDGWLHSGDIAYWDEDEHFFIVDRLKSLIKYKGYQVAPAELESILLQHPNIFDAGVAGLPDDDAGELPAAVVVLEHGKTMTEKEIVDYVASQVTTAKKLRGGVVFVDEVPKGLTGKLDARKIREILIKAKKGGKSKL
Sequence of Fibroblast growth factor 2 (Homo sapiens) (P09038 whole entry, looked up): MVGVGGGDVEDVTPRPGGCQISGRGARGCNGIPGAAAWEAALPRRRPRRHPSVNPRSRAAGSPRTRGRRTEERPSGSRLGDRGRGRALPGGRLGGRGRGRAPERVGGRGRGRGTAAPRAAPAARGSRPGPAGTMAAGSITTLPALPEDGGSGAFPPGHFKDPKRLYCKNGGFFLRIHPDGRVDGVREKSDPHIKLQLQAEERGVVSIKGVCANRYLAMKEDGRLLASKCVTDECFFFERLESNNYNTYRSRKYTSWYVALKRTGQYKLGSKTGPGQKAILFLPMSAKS
Sequence of Torsin-1A (Homo sapiens) (O14656 whole entry, looked up): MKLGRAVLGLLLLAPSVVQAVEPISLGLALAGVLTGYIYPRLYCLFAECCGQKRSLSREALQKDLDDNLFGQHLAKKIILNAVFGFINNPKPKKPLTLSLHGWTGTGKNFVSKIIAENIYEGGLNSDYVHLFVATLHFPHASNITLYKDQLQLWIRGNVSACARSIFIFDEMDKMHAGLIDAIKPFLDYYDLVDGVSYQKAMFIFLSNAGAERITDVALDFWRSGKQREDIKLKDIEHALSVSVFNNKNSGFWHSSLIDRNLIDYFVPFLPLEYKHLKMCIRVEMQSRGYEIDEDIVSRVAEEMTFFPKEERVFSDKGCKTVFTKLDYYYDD
Sequence of Follistatin (Homo sapiens) (P19883 whole entry, looked up): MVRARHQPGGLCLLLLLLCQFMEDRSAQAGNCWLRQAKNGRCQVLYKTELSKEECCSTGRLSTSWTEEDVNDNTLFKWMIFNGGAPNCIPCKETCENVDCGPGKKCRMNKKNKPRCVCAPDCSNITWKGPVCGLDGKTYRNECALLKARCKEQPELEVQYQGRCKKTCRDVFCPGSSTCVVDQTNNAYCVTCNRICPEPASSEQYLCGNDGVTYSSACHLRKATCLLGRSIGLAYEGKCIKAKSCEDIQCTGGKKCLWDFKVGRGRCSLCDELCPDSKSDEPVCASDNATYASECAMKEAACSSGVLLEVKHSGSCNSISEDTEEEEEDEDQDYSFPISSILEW
Sequence of Streptavidin (Streptomyces avidinii) (P22629 whole entry, looked up): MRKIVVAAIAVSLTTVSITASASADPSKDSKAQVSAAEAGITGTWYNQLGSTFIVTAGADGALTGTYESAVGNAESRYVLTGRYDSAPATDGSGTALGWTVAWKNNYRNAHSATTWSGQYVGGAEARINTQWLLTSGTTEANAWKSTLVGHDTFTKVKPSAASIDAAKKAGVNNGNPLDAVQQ

Row | SMILES | composite z-score [1] | composite z-score [2] | composite z-score [3] | composite z-score [4] | composite z-score [5] | composite z-score [6] | z-score [7] | composite z-score (Lefty1) | composite z-score [8] | z-score [9] | composite z-score [10] | z-score [11] | z-score [12] | z-score [13] | z-score [14] | composite z-score [15] | composite z-score [16] | composite z-score (Torsin-1A (Homo sapiens) [17]) | composite z-score (Torsin-1A (Homo sapiens) [18]) | composite z-score [19]
1 | C#CCCCON=C1C[C@@H](O)[C@@H](O)[C@@H]2[C@@H]3C(=O)N(C(C)(C)C)C(=O)[C@@H]3CC[C@@H]12 | -0.331 | -0.175 | 0.324 | 0.139 | -1.54 | -0.92 | -0.289 | -1.28 | 0.171 | 0.648 (inactive) | 0.0416 | 0.536 (inactive) | 0.945 (inactive) | 0.785 (inactive) | 0.262 (inactive) | 0.0462 | -0.0762 | -0.196 | 0.348 | -1.22
2 | C=CC[C@@H]1C=C[C@H](ON=C(C)CCN2CCc3nc(-c4ccccc4)c(-c4ccccc4)cc3C2)[C@@H](CO)O1 | 0.133 | 0.876 | -0.372 | 0.727 | 0.787 | 0.362 | 2.3 | 0.736 | 0.169 | -0.118 (inactive) | 0.0399 | -0.648 (inactive) | -0.117 (inactive) | -0.0033 (inactive) | -1.03 (inactive) | 0.313 | -0.0719 | 0.593 | 0.415 | 1.12
3 | COC(=O)[C@@H]1CC[C@H](C)[C@@H](c2ccc(C)cc2)N1C(=O)c1ccc(C=NO[C@H](C)c2cn([C@@H]3COC[C@H]3O)nn2)cc1 | -0.684 | 1.13 | 0.155 | 0.677 | 0.353 | 0.502 | -0.662 | 0.551 | 0.145 | 0.411 (inactive) | 0.177 | -0.228 (inactive) | 0.068 (inactive) | 2.34 (inactive) | -0.377 (inactive) | -0.243 | 0.0001 | 0.28 | 0.603 | 0.749
4 | C=C(C)C(=O)OCC1CN2[C@@H](CC[C@@H](C)[C@@H]2c2ccc(Br)cc2)C(=O)O1 (stereo not given in full) | 0.0797 | 0.281 | 1.64 | 0.794 | 0.196 | 0.192 | 0.717 | 0.452 | 0.0513 | -0.0906 (inactive) | 0.192 | -0.295 (inactive) | 1.34 (inactive) | 1.91 (inactive) | -0.0828 (inactive) | 0.33 | -0.0627 | -0.2 | 1.13 | 0.486
5 | CCOC(=O)NN=C1C[C@@H](O)[C@@H](O)[C@@H]2[C@@H]3C(=O)N([C@@H](C)c4ccccc4)C(=O)[C@@H]3CC[C@H]12 | 0.236 | 0.416 | -0.35 | 0.65 | 0.285 | 0.166 | -0.877 | 0.246 | 0.152 | 0.846 (inactive) | 0.0373 | -0.339 (inactive) | 0.627 (inactive) | -0.115 (inactive) | -0.174 (inactive) | -0.0822 | -0.0131 | 0.834 | 0.522 | 0.127
6 | C=Cc1ccc([C@H]2N[C@H](C(=O)O)CC[C@@H]2C)cc1 | 0.126 | -1.47 | -0.584 | -0.719 | 0.632 | 0.486 | 1.28 | 0.431 | 0.388 | -0.33 (inactive) | -0.0905 | 0.369 (inactive) | 0.53 (inactive) | -0.346 (inactive) | 0.179 (inactive) | -0.536 | -0.0714 | -0.188 | 0.307 | 0.36
7 | CCOC(=O)[C@H](Cc1ccccc1)NC(=O)CCC1CC(OC(=O)NCc2ccc3c(c2)OCO3)CC2(CCCC(COC(=O)NCCc3ccccc3OC)O2)O1 (stereo not given in full) | 0.969 | 1.2 | 0.492 | 1 | 1.07 | 1.32 | -0.654 | 1.36 | 0.63 | 0.274 (inactive) | 0.296 | -0.415 (inactive) | 0.8 (inactive) | 17.2 (active) | 0.109 (inactive) | 1.19 | -0.0937 | 0.479 | 0.252 | 0.995
8 | O=C1[C@H]2[C@H]3[C@H](O)[C@H](O)CC(=NOCc4ccccc4)[C@@H]3CC[C@H]2C(=O)N1Cc1ccc2c(c1)OCO2 | 0.0116 | 0.316 | 0.928 | 0.866 | 1.23 | 0.319 | -0.368 | 0.268 | 0.261 | 0.729 (inactive) | 0.0098 | 0.445 (inactive) | -0.312 (inactive) | 0.0664 (inactive) | -0.174 (inactive) | 0.193 | -0.101 | 0.537 | -0.0537 | 0.643
9 | COc1ccc(O[C@H]2C=C[C@@H](c3ccccc3)O[C@@H]2COC(=O)CCC(C)=NO[C@@H]2O[C@H](COC(C)=O)[C@@H](OC(C)=O)[C@H](OC(C)=O)[C@H]2OC(C)=O)cc1 | 0.487 | 0.795 | -0.234 | 0.708 | 0.293 | 0.641 | -0.388 | 0.742 | 0.262 | 1.16 (inactive) | 0.0276 | -0.178 (inactive) | -0.333 (inactive) | 2.85 (inactive) | 0.847 (inactive) | 0.484 | -0.106 | 0.495 | 0.21 | 0.918
10 | CC(C)(C)N1C(=O)[C@H]2[C@H]3[C@H](O)[C@H](O)CC(=NOCc4ccccc4)[C@H]3CC[C@H]2C1=O | 0.102 | 0.0128 | -0.103 | 0.451 | -0.829 | -0.34 | -0.316 | -0.484 | 0.877 | 0.109 (inactive) | 0.0771 | 0.899 (inactive) | -0.192 (inactive) | 0.968 (inactive) | 0.183 (inactive) | 1 | 0.0342 | -0.65 | 0.155 | -0.587
